Reference: article PMC5540273 (PLoS ONE, 2017)

Experiments:
Conditions in all cases: concentration: 1 μM,replicates: in singlicate; n = 1
FYN = test system: FYN
GAK = test system: GAK
GCN2(Kin.Dom.2,S808G) = test system: T1, GCN2(Kin.Dom.2,S808G)
T1 construct: gene EIF2AK4

GRK1 = test system: GRK1
GRK2 = test system: T2, GRK2
T2 construct: gene ADRBK1

GRK3 = test system: T3, GRK3
T3 construct: gene ADRBK2

GRK4 = test system: GRK4
GRK7 = test system: GRK7
GSK3A = test system: GSK3A
GSK3B = test system: GSK3B
HASPIN = test system: T4, HASPIN
T4 construct: gene GSG2

HCK = test system: HCK
HIPK1 = test system: HIPK1
HIPK2 = test system: HIPK2
HIPK3 = test system: HIPK3
HIPK4 = test system: HIPK4
HPK1 = test system: HPK1
HUNK = test system: HUNK
ICK = test system: ICK
IGF1R = test system: IGF1R
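Note: KINOMEscan kinase panel screen.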

Row | SMILES | %Inh (FYN) | %Inh (GAK) | %Inh (GCN2(Kin.Dom.2,S808G)) | %Inh (GRK1) | %Inh (GRK2) | %Inh (GRK3) | %Inh (GRK4) | %Inh (GRK7) | %Inh (GSK3A) | %Inh (GSK3B) | %Inh (HASPIN) | %Inh (HCK) | %Inh (HIPK1) | %Inh (HIPK2) | %Inh (HIPK3) | %Inh (HIPK4) | %Inh (HPK1) | %Inh (HUNK) | %Inh (ICK) | %Inh (IGF1R)
1 | C[C@@H](Oc1cc(-n2cnc3ccc(-c4ccncc4)cc32)sc1C(N)=O)c1ccccc1Cl [GSK483724] | 44% | 49% | 0% | 53% | 7% | 32% | 21% | 0% | 76% | 15% | 87% | 0% | 33% | 19% | 59% | 69% | 64% | 0% | 45% | 19%
2 | CCn1c(-c2nonc2N)nc2cncc(Br)c21 [SB-738004] | 0% | 17% | 0% | 32% | 12% | 69% | 0% | 16% | 29% | 40% | 99.4% | 3% | 47% | 74% | 74% | 0% | 42% | 27% | 7% | 0%
3 | Cc1ccc(CC(=O)N2CCc3cc(-c4cn(C)c5ncnc(N)c45)ccc32)cc1 [GSK2634758] | 41% | 34% | 42% | 0% | 0% | 24% | 0% | 0% | 9% | 0% | 5% | 0% | 6% | 0% | 13% | 5% | 63% | 1% | 0% | 18%
4 | CN1CCN(CCNc2nc3cc(Oc4ccc(NC(=O)Nc5cc(C(F)(F)F)ccc5F)cc4)ccc3[nH]2)CC1.Cl.Cl [GW768504] | 0% | 0% | 24% | 0% | 0% | 0% | 17% | 0% | 20% | 0% | 0% | 11% | 19% | 0% | 0% | 66% | 3% | 41% | 0% | 0%
5 | NC(=O)c1ccc(-c2cc3ncnc(SCC(=O)O)c3s2)cc1 | 0% | 45% | 0% | 30% | 0% | 0% | 0% | 0% | 14% | 0% | 0% | 13% | 94.8% | 96.1% | 92% | 79% | 2% | 0% | 10% | 0%
6 | Cl.c1ccc(Oc2ccc(Nc3ccnc4cc(-c5ccc(CN6CCNCC6)o5)ccc34)cc2)nc1 [GW567142] | 82% | 68% | 0% | 0% | 10% | 0% | 0% | 0% | 19% | 0% | 0% | 84% | 0% | 0% | 7% | 10% | 0% | 1% | 0% | 0%
7 | O=C(Nc1cccc(Oc2ccc3nccn3n2)c1)Nc1cccc(C(F)(F)F)c1 | 31% | 4% | 27% | 0% | 0% | 0% | 1% | 0% | 0% | 0% | 0% | 27% | 7% | 33% | 1% | 17% | 0% | 22% | 0% | 3%
8 | FC(F)(F)c1cc(Br)cc(Nc2nccc(-c3cnn4ncccc34)n2)c1 [GW810578] | 0% | 20% | 12% | 7% | 14% | 8% | 0% | 10% | 90.4% | 89% | 0% | 12% | 99.1% | 99.4% | 97.9% | 76% | 13% | 0% | 97.8% | 0%
9 | CN1CCN(CCCNc2nccc(-c3c(-c4ccc(F)cc4)nn4cc(C(N)=O)ccc34)n2)CC1 [GW622475] | 9% | 87% | 5% | 0% | 0% | 0% | 9% | 0% | 33% | 33% | 0% | 8% | 5% | 0% | 27% | 0% | 13% | 6% | 12% | 0%
10 | C[C@@H](Oc1cc(-n2cnc3cc(-c4ccncc4)ccc32)sc1C(N)=O)c1ccccc1Cl [GSK479719] | 29% | 59% | 69% | 100% | 0% | 62% | 62% | 0% | 13% | 24% | 75% | 9% | 0% | 0% | 15% | 24% | 72% | 0% | 4% | 14%
11 | Cn1ccc2ncnc(Oc3ccc(NC(=O)Nc4cc(C(C)(C)C)on4)c(Cl)c3)c21 | 35% | 13% | 0% | 16% | 62% | 1% | 0% | 8% | 0% | 0% | 5% | 66% | 36% | 34% | 0% | 28% | 30% | 2% | 15% | 15%
12 | O=C1NCCc2[nH]c(-c3ccncc3)cc21 | 0% | 5% | 0% | 14% | 25% | 36% | 3% | 27% | 88% | 54% | 100% | 20% | 91.5% | 97.2% | 95.5% |  | 7% | 0% | 29% | 0%
13 | COc1cccc(OC)c1C(=O)Nc1cccc(-c2nn3ccccc3c2-c2ccnc(Nc3cccc(F)c3)n2)c1 [GSK361065] | 22% | 6% | 0% | 0% | 0% | 0% | 0% | 17% | 24% | 0% | 0% | 30% | 31% | 0% | 0% | 84% | 2% | 15% | 0% | 7%
14 | Cc1ccc(Nc2ccnc(Nc3ccc4c(c3)CS(=O)(=O)C4)n2)cc1O.Cl [GW579362] | 97.9% | 87% | 98.4% | 2% | 0% | 22% | 82% | 0% | 63% | 23% | 0% | 90% | 26% | 0% | 28% | 44% | 62% | 8% | 28% | 56%
15 | COc1cc(Nc2nccc(N3CCC(NC(=O)c4cccc(C#N)c4)C3)n2)cc(OC)c1OC (stereo not drawn) [GSK1379751] | 0% | 47% | 9% | 0% | 0% | 33% | 0% | 0% | 0% | 5% | 8% | 0% | 0% | 0% | 3% | 0% | 45% | 0% | 0% | 0%
16 | Cn1ccc2ncnc(Oc3ccc(NC(=O)Nc4ccnc(C(F)(F)F)c4)c(Cl)c3)c21 | 0% | 0% | 10% | 0% | 0% | 29% | 100% | 0% | 11% | 0% | 9% | 0% | 35% | 0% | 0% | 0% | 0% | 8% | 0% | 2%
17 | Cn1ccc2ncnc(Oc3ccc(NC(=O)Nc4cccc(C(F)(F)F)c4)c(F)c3)c21 | 10% | 12% | 26% | 15% | 0% | 0% | 24% | 0% | 2% | 7% | 1% | 31% | 44% | 0% | 0% | 94.3% | 48% | 0% | 0% | 4%
